From PubChem BioAssay AID1159580 (chemical genetic matrix, 2015)
The whole screen tested about 5,500 compounds, of which about 2,000 (36%) were called active. Roughly 18% stayed inconclusive and do not appear here. No stated cut-off is given here; in the data, active means normalized growth mostly below about 0.91 (no sharp cut-off); inconclusive means no clear call, values can overlap the other calls; inactive means mostly above about 0.92. This is one part of the list.

Assay: chemical genetic growth profiling, strain panel (AID 1159580);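 further: tested at 20 µM; growth read once vehicle control cultures reached saturation at 30 °C; 1 = growth at the plate median or of vehicle wells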
Conditions: growth OD

Measured: normalized growth

O=C(O)CSCCOc1ccccc1
inactive: S. cerevisiae deletion strains, locus YAL013W, strain DEP1, stronger effect = lower value 1.01 | S. cerevisiae deletion strains, locus YBR229C, strain ROT2, stronger effect = lower value 1.01 | S. cerevisiae deletion strains, locus YCL061C, strain MRC1, stronger effect = lower value 1 | S. cerevisiae deletion strains, locus YDL101C, strain DUN1, stronger effect = lower value 0.997 | S. cerevisiae deletion strains, locus YDL134C, strain PPH21, stronger effect = lower value 1.03 | S. cerevisiae deletion strains, locus YDR150W, strain NUM1, stronger effect = lower value 0.932 | S. cerevisiae deletion strains, locus YEL061C, strain CIN8, stronger effect = lower value 1.01 | S. cerevisiae deletion strains, locus YGR078C, strain PAC10, stronger effect = lower value 1 | S. cerevisiae deletion strains, locus YHR030C, strain SLT2, stronger effect = lower value 1.07 | S. cerevisiae deletion strains, locus YHR087W, strain rtc3, stronger effect = lower value 0.998 | S. cerevisiae deletion strains, locus YJR043C, strain POL32, stronger effect = lower value 1.01 | S. cerevisiae deletion strains, locus YJR075W, strain HOC1, stronger effect = lower value 1.02 | S. cerevisiae deletion strains, locus YKL190W, strain CNB1, stronger effect = lower value 1.01 | S. cerevisiae deletion strains, locus YLR039C, strain RIC1, stronger effect = lower value 1.04 | S. cerevisiae deletion strains, locus YLR058C, strain SHM2 (second series), stronger effect = lower value 1.01 | S. cerevisiae deletion strains, locus YLR085C, strain ARP6, stronger effect = lower value 0.997 | S. cerevisiae deletion strains, locus YLR262C, strain YPT6, stronger effect = lower value 1.05 | S. cerevisiae deletion strains, locus YML094W, strain GIM5, stronger effect = lower value 1.01 | S. cerevisiae deletion strains, locus YMR219W, strain ESC1, stronger effect = lower value 1 | S. cerevisiae deletion strains, locus YMR263W, strain SAP30, stronger effect = lower value 1.01 | S. cerevisiae deletion strains, locus YMR307W, strain GAS1, stronger effect = lower value 1.05 | S. cerevisiae deletion strains, locus YNL153C, strain GIM3, stronger effect = lower value 1 | S. cerevisiae deletion strains, locus YNL298W, strain CLA4 (second series), stronger effect = lower value 1.02 | S. cerevisiae deletion strains, locus YNL322C, strain KRE1, stronger effect = lower value 0.997 | S. cerevisiae deletion strains, locus YNR030W, strain Alg12, stronger effect = lower value 1.02 | S. cerevisiae deletion strains, locus YPL055C, strain LGE1, stronger effect = lower value 1.09 | S. cerevisiae deletion strains, locus YPL241C, strain CIN2, stronger effect = lower value 0.994 | S. cerevisiae deletion strains, locus YPR135W, strain CTF4, stronger effect = lower value 1.17 | S. cerevisiae strains, strain wild type, stronger effect = lower value 1.02
